# From PubChem BioAssay AID463173 (ICCB-Longwood Screening Facility, Harvard Medical School, 2010)
# The whole screen tested about 52,000 compounds, of which about 1,700 (3.3%) were called active. This is one part of a sample in which actives are shown more often than they occur. Rule as the data show it: active = survival mostly below about 52% (no sharp cut-off); inactive = mostly above about 56%.
# System: Wild type
# Assay: growth inhibition of S. aureus wild type versus tarO mutant, primary screen, teichoic acid synthesis inhibitors, RN4220, OD600 (AID 463173)
# Settings: S. aureus RN4220 wild type/DeltatarO growth, OD600, 18 h, active compounds read low, screened at 18.75 µg/mL (by protocol)
row,SMILES,survival
1,COc1ccc(NC(=O)C2CCCN(S(=O)(=O)c3ccc(F)cc3)C2)cc1 (stereo not drawn),85% (inactive)
2,Cc1ccc2nc(N3CCN(c4cccc(Cl)c4)CC3)c3nnnn3c2c1,72% (inactive)
3,Cc1ccc2nc(/C(C#N)=C/c3cccc(Br)c3)[nH]c2c1,-11% (active)
4,CCOC(=O)CN(Cc1ccccc1)C(C(=O)NC1CCCCC1)c1ccc(C)cc1 (stereo not drawn),-2% (active)
5,COc1ccc(-n2c(SC)nc3sc4c(c3c2=O)CCN(C(C)=O)C4)cc1,126% (inactive)
6,Cc1ccc(NC(=O)c2c(C)oc3ccc(O)c(CN4CCCCC4)c23)cc1,86% (inactive)
7,CCOc1cccc2c1N[C@@H](c1ccc(C(=O)O)cc1)[C@H]1CC=C[C@@H]21,78% (inactive)
8,COc1cc(Nc2nc(SCc3ccccc3Cl)nc3ccccc23)cc(OC)c1,95% (inactive)
9,Cc1ccc(Cn2c(CO)cnc2SCC(=O)NCc2ccccc2Cl)cc1,80% (inactive)
10,O=C(NCCCN1CCN(c2ccccc2F)CC1)c1nnc(Cc2ccc(Cl)cc2Cl)o1,77% (inactive)
11,O=C(CCn1ccc2cc(S(=O)(=O)N3CCCC3)ccc21)NCc1ccccc1Cl,14% (active)
12,Cc1cc(C)cc(NC(=O)Cn2nnc(C(=O)NCCc3ccccc3)c2N)c1,93% (inactive)
13,CCOc1ccc(NC(=O)CSc2ncc3c(n2)-c2cc(Cl)ccc2N(C)S3(=O)=O)cc1,-3% (active)
14,NS(=O)(=O)c1ccc(Nc2nc3nonc3nc2Nc2ccc(S(N)(=O)=O)cc2)cc1,109% (inactive)
15,CCCCc1nc2ccccc2n2c(-c3ccc(OC)cc3)c3c(=O)n(C)c(=O)n(C)c3c12,52% (inactive)
16,CCc1nnc(SCc2nc(-c3ccc(OC)cc3)oc2C)c2cc3sccc3n12,86% (inactive)
17,COc1ccc(NC(=O)c2oc3ccc(S(=O)(=O)N4CCCCC4)cc3c2C)cc1Cl,73% (inactive)
18,CC(C)(C)c1ccc(S(=O)(=O)NCc2nc3cccnc3n2Cc2ccccc2Cl)cc1,14% (active)
19,Cc1ccc(Cn2ccc(NC(=O)c3cc(-c4ccc(Cl)c(Cl)c4)on3)n2)cc1,74% (inactive)
20,O=C1C2C3C=CC(C3)C2C(=O)N1c1ccc2c(c1)OCO2 (stereo not drawn),94% (inactive)
21,O=C(COc1ccccc1)OCc1cc(=O)n2nc(-c3cccs3)sc2n1,75% (inactive)
22,Cc1ccc(CSc2nc3ccncc3n2Cc2nc(-c3ccc(Cl)cc3)oc2C)cc1,68% (inactive)
23,C#CC(C)(CC)NC(=O)Cn1nnc(-c2ccc(OCc3ccccc3Cl)cc2)n1 (stereo not drawn),74% (inactive)
24,CCOC(=O)c1cc(-c2ccccc2)n(CC(=O)NC2CCC(C)CC2)c1C (stereo not drawn),81% (inactive)

row,SMILES,survival
1,CC(=O)C1=C(c2ccc(Cl)c(Cl)c2)N(C(C)=O)n2c(nnc2-c2ccccc2)S1,83% (inactive)
2,CCN(C(=O)c1cc2c(s1)-c1ccccc1OC2)c1cc(Cl)ccc1OC,8% (active)
3,O=C(Cn1c(=O)c2ccccc2n(CC(=O)Nc2ccc(F)cc2)c1=O)NCCc1ccccc1,127% (inactive)
4,COc1ccc(C)cc1NC(=O)N(C(C)C)C1CCN(C(C)=O)CC1,85% (inactive)
5,Cc1ccc(C(=O)N(c2ccc(C)cc2)S(=O)(=O)c2ccc(Cl)cc2)cc1,73% (inactive)
6,CC(C)(C)c1ccc(S(=O)(=O)Nc2ccc(O)c(Sc3nc4ccccc4s3)c2)cc1,3% (active)
7,CC1CCN(C(=O)c2cc(-c3ccc(Cl)cc3)on2)CC1,85% (inactive)
8,CCN(CC)CCNC(=O)Cn1ncc2c([nH]c3ccccc32)c1=O,72% (inactive)
9,COc1cc2c(cc1OC)C(COc1ccccc1OC)N(C(=O)c1ccc(S(=O)(=O)N3CCCC3)cc1)CC2 (stereo not drawn),0% (active)
10,CCc1cccc(C)c1NS(=O)(=O)c1ccc(-n2cccn2)cc1,128% (inactive)
11,CCCC(=O)Nc1ccc2c(C)cc(C)nc2n1,99% (inactive)
12,CCN(Cc1ccccc1)c1nc2c(S(=O)(=O)c3ccccc3)nnn2c2ccc(Cl)cc12,88% (inactive)
13,Cc1ccc(C)c(Cn2c(C(C)NC(=O)c3ccc(F)cc3)nc3ccccc32)c1 (stereo not drawn),83% (inactive)
14,COc1cc(NC(=O)C(CCS(C)(=O)=O)N2Cc3ccccc3C2=O)cc(OC)c1OC (stereo not drawn),14% (active)
15,COc1ccc(NC(=O)Cn2c(=O)n(CC3CCCO3)c(=O)c3ccccc32)c(OC)c1 (stereo not drawn),86% (inactive)
16,Cc1ccc(Cl)cc1N1CCN(C(=O)C2CCN(Cc3nc(-c4ccc(Cl)cc4)oc3C)CC2)CC1,-4% (active)
17,O=C(NCc1ccncc1)C1CCN(C(=O)c2cccc(Cl)c2)CC1,111% (inactive)
18,CCOc1ccc(C2CC(=O)c3c([nH]c(C(=O)OC4CCCCCC4)c3C)C2)cc1 (stereo not drawn),79% (inactive)
19,COC(=O)c1ccc(NC(=O)Cn2nc(C(=O)Nc3ccc(C)cc3)ccc2=O)cc1,85% (inactive)
20,COc1ccc(CNC(=O)c2cccc(NC(=O)N3CCSc4ncccc43)c2)cc1,67% (inactive)
21,Cc1cc(=O)n(Cc2ccccc2)c2c1c(C)nn2-c1ccccc1,72% (inactive)
22,CCOc1cc(CNCCSc2nnnn2C)ccc1OCc1ccc(Cl)cc1Cl,-5% (active)
23,CN(C)c1ccc(/C=C(\C#N)c2nc(-c3ccc(Cl)c(Cl)c3)cs2)cc1,89% (inactive)
24,CCc1cccc(C)c1NC(=O)CCS(=O)(=O)c1cc(Br)cc2c1N(C(=O)C1CC1)CC2,85% (inactive)
